In all, about 33,000 sequences were measured (“E-score (-0.5 to 0.5)”: median about -0.012, highest 2% from about 0.29 on). The sample holds the highest values, similar sequences and a random draw of the others, so the mix is not that of the screen.

This assay concerns the target T1, Ybr033w (UniProt P38073).
T1 sequence: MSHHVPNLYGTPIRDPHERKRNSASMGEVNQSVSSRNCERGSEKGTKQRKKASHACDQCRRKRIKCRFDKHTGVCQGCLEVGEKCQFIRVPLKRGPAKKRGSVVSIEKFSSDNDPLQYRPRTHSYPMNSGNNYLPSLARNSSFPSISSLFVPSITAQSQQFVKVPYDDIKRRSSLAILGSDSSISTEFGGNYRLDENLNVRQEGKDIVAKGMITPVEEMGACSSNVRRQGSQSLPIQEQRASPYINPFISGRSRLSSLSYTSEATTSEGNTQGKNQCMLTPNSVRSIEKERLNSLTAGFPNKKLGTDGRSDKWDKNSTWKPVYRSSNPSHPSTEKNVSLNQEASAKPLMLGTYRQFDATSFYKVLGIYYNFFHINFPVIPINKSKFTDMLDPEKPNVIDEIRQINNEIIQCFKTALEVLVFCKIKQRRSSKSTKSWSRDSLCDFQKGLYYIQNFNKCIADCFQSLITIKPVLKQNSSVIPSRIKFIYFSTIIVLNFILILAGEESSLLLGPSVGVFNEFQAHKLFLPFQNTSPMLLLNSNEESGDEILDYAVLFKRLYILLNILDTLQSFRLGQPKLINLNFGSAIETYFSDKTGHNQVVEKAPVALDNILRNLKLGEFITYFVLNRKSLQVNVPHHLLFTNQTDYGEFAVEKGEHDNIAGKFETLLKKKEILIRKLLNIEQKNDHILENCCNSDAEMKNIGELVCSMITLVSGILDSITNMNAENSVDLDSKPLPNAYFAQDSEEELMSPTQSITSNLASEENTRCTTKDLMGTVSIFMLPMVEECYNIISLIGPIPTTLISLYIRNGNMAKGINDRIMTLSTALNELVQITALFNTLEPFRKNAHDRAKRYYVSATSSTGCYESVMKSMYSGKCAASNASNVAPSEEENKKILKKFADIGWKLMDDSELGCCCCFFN
Nature of the assay: PBM E-score (8-mer binding enrichment) (E-score (-0.5 to 0.5)); higher = stronger / more preferred TF binding. The following applies: protein concentration: 200 nM; construct: GST-full length. Here is the method: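 Universal 'all 10-mer' protein binding microarrays (Agilent AMADID 015681) probed with GST-tagged S. cerevisiae TFs (full-length or DBD) made by in vitro transcription/translation (PURExpress), about 100-200 nM. Bound TF was detected with fluorescent anti-GST. Each ungapped 8-mer (which stands for itself and its reverse complement) is scored by the PBM enrichment score (E-score), a modified Wilcoxon-Mann-Whitney statistic from -0.5 to +0.5, computed with the Universal PBM Analysis Suite. Scale: above 0.35 generally sequence-specific binding.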
GTCCTTGA: the “PBM E-score” value is -0.0584. For GACGCAGA, the “PBM E-score” value worked out at -0.127. On to ATATTCGG, for which the “PBM E-score” value amounted to 0.0327. Consider AATATTCG, for which the “PBM E-score” value was found to be 0.161. Regarding ACAACCAG, the “PBM E-score” value is 0.102.

Turning to ACTAGCCA, the “PBM E-score” value was 0.0538. Regarding AGTTTATA, the “PBM E-score” value worked out at 0.215. As to ATAGATTG, the “PBM E-score” value amounted to 0.107. As to ATAAAAAA, the “PBM E-score” value amounted to 0.164. In the case of ATTTCTTC, the “PBM E-score” value was 0.313. Next, AATCTATA: 0.297; AAACGTTC: 0.0667. For ACGGACGT, the “PBM E-score” value stood at -0.144.

For the sequence GCCTTTCC, the “PBM E-score” value was -0.254.

Regarding AGGATAAT, the “PBM E-score” value is 0.36. Next, AATTTTAC: 0.282. The value for ATTAAAAC was 0.272; that for CCGGATAC was -0.0612. The value for TCGTTGAA was 0.122; that for CTCTGCGA was -0.0389; that for AAATATTA was 0.211. On to AAAAAGTC, for which the “PBM E-score” value came to 0.22. In the case of ATTATTCG, the “PBM E-score” value was found to be 0.328. Next, AGCAAAAA: 0.319; GAATTAAA: 0.149. As for AATATCAA, the “PBM E-score” value was 0.233.

For the sequence GATTATCC, the “PBM E-score” value turned out to be 0.396.

Turning to GATAAAAA, the “PBM E-score” value is 0.278. Next, GTTGGCGA: -0.0105; ACTATATC: 0.229; GAAATACA: 0.14. With TAACGGAA, the “PBM E-score” value is 0.153. ACTTTAGG: the “PBM E-score” value was found to be -0.0326. Next, ATCATTTA: 0.336.

As to AACCCCGA, the “PBM E-score” value was -0.0425. The value for AATGCCAA was 0.112; that for ATTTTATC was 0.325.

On to ATAAACAT, for which the “PBM E-score” value came to 0.289. The value for ATGACAAT was 0.293; that for GCGGACTA was -0.0323; that for GGTTAAAA was 0.0924.

For the sequence AAAATCTA, the “PBM E-score” value worked out at 0.289.

As for TTAAAGAA, the “PBM E-score” value stood at 0.117. For AGAAATAG, the “PBM E-score” value is 0.227. Turning to TATTTAAA, the “PBM E-score” value was 0.301. For the sequence ATAATTAG, the “PBM E-score” value amounted to 0.272. In the case of TACCGGAA, the “PBM E-score” value was determined as 0.27. Next, ACTCCTCA: -0.135.

As to TATTTCGA, the “PBM E-score” value turned out to be 0.357. With CAGATTAA, the “PBM E-score” value is 0.291. Regarding GGACCACA, the “PBM E-score” value came to -0.00774. For GATTAAGA, the “PBM E-score” value is 0.213. With CATTGTTC, the “PBM E-score” value came to 0.31. In the case of AGCTGGTA, the “PBM E-score” value turned out to be -0.142. TATATACA: the “PBM E-score” value was 0.24.

In the case of AGTAAGAA, the “PBM E-score” value is 0.208. As for GTTCATTA, the “PBM E-score” value was determined as 0.221. Next, CCGATTAG: -0.131. GAAGAACC: the “PBM E-score” value amounted to 0.248. With ATTAAGTA, the “PBM E-score” value was found to be 0.365. For the sequence GAAAGCGA, the “PBM E-score” value was 0.101. The value for CACCCCAG was 0.0316; that for GAAAACAA was 0.115; that for ATCTTCCG was 0.438. Turning to CGGGGTAG, the “PBM E-score” value was -0.177. GAATTTAA: the “PBM E-score” value was 0.0723.

With AATGATAG, the “PBM E-score” value was found to be 0.215. For the sequence GGCATATA, the “PBM E-score” value came out at 0.16. Next, GGCTTCGA: -0.138; AAAAATCC: 0.287; CAAGCGTA: 0.093. The value for CACTTATA was 0.176; that for CCCCTTCG was -0.317; that for GATGTTCC was 0.412. For the sequence CGGAAAGA, the “PBM E-score” value stood at -0.0353. With ATATTATC, the “PBM E-score” value is 0.265. On to CGAGAGAC, for which the “PBM E-score” value is -0.188. The value for AATGATAA was 0.192; that for AACAAGTG was 0.127. For CTGTCTCC, the “PBM E-score” value was 0.00722. Next, GCTAGGCA: -0.146. AGGATCAC: the “PBM E-score” value worked out at -0.0786. As to ACAAAGTC, the “PBM E-score” value amounted to 0.0213. CTTAATTC: the “PBM E-score” value was 0.257. On to GGATCAAA, for which the “PBM E-score” value worked out at 0.367. The value for ATTATATC was 0.256.

In the case of ACTGCTAC, the “PBM E-score” value is 0.0898.

Regarding GAAAATTA, the “PBM E-score” value turned out to be 0.331. Take AACTCTGG: the “PBM E-score” value is -0.0682. Consider TGACCACA, for which the “PBM E-score” value is 0.0413. For the sequence CTGCGTGA, the “PBM E-score” value was found to be 0.0319. As to AGCCAATA, the “PBM E-score” value was -0.0344. On to CCAAAACA, for which the “PBM E-score” value is -0.026.

For AGTAGACT, the “PBM E-score” value was -0.0063. On to GCCGGTTA, for which the “PBM E-score” value is -0.0903. For ATGATCCA, the “PBM E-score” value is 0.162. For the sequence AAACGCGA, the “PBM E-score” value turned out to be 0.0304. In the case of ACAATTTA, the “PBM E-score” value was determined as 0.225. Next, ATTTCTCA: 0.192.

Values taken from the supplement of paper PMC3334620.
